# From publication PMC4336329 (PLoS ONE, 2015)
# About 14,000 (4.5%) of roughly 310,000 compounds showed an effect of 50% or more. Effects have a minus sign here. The sample holds strong results, similar compounds and a random draw of the others, so the mix is not that of the screen.
# Biological target: human ether-à-go-go-related gene (hERG) potassium channel (human, UniProt Q12809)
# Test: primary screen, population patch clamp on CHO cells stably expressing hERG; higher = less effect of the substance
# 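Also: peak tail current of the secondary pulse compared with the same well before compound.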
# human ether-à-go-go-related gene (hERG) potassium channel, sequence (Q12809 whole entry, looked up): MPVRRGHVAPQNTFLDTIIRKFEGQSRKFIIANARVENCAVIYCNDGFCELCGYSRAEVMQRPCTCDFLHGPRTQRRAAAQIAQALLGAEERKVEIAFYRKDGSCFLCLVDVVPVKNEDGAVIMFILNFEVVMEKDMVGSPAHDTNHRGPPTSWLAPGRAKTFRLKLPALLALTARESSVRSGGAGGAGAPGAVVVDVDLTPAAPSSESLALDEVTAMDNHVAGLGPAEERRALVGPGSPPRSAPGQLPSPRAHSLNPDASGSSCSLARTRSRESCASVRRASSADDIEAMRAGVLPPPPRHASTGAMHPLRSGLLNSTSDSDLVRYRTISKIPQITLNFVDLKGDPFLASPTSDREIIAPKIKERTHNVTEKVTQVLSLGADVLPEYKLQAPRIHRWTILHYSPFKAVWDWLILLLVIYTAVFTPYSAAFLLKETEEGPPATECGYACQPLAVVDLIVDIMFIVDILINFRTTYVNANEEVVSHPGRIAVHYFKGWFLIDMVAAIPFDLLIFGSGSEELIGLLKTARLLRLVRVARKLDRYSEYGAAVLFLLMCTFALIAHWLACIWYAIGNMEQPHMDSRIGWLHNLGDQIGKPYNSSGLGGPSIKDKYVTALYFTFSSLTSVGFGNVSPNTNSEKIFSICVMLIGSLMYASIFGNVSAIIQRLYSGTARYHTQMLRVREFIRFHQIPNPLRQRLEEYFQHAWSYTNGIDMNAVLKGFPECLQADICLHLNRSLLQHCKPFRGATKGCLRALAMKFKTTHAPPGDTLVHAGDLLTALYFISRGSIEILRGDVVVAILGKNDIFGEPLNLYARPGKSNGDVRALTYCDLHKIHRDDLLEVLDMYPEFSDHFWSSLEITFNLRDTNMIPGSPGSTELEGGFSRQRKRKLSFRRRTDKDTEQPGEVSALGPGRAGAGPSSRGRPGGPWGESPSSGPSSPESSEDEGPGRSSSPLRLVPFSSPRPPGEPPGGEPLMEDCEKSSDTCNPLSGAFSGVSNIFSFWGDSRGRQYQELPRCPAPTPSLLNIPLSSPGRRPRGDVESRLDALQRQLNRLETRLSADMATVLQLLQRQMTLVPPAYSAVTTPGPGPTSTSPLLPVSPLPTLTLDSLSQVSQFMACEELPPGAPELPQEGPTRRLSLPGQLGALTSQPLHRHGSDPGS
row,Compound,"hERG current change (%, negative = inhibition) at 10uM"
1,CCN(CC)C(=N)/C(C#N)=N/Nc1ccccc1,-15.7%
2,COc1ccc(CC(=O)NC(C)CCc2ccccc2)cc1 (stereo not drawn),5.43%
3,Cc1ccc(CN2CC(C(=O)N(Cc3nnc(-c4ccccc4Cl)o3)C3CC3)CC2=O)cc1 (stereo not drawn),-45.2%
4,COCCn1c(CN2CCN(c3cccc(Cl)c3)CC2)nc2c1c(=O)n(C)c(=O)n2C,-53.9%
5,CCCS(=O)(=O)N1CCCC(C(=O)NCCN2CCC(Cc3ccccc3)CC2)C1 (stereo not drawn),-58.2%
6,CCOc1ccc(NC(=O)CN2CCN(CC(=O)Nc3ccc4c(c3)OCO4)CC2)cc1,-76.1%
7,CNC.Cc1cccn2c(NCC3CCCO3)c(C(C)C)nc12.Cl (stereo not drawn),-12.7%
8,CCN(CC)S(=O)(=O)c1ccc(C(=O)NCCCN=C2NS(=O)(=O)c3ccccc32)cc1,-5.24%
9,C=CCN(CC=C)C(=O)C(=O)c1ccn(-c2c(C)csc2C(=O)OC)c1,-70.3%
10,c1csc(CNc2ncnc3nc[nH]c23)c1,-2.79%
11,CCOc1cc(C(=O)NN2CCOCC2)cc(OCC)c1OCC,35.2%
12,COc1ccc(NC(=O)CSc2ccc3nnc(-c4ccccn4)n3n2)c(OC)c1,-25.9%
13,CCOC(=O)C1CCCN(c2c(N3CCOCC3)c(=O)c2=O)C1 (stereo not drawn),-0.407%
14,CCOC(=O)c1cccc(NC(=O)c2cc(C)nn2-c2ccccc2)c1,-50.5%
15,COc1ccc(CCNC(=O)c2cc(S(=O)(=O)N(C)c3ccccc3)ccc2Cl)cc1,-16.6%
16,CC(=O)c1c(N2CCN(Cc3ccccc3)CC2)[nH]c(-c2ccccc2)nc1=S,2.17%
17,C=CCNC(=O)c1ccc(C(=O)c2ccccc2)cc1,-27.8%
18,CCCOc1ccccc1C(=O)N(Cc1cccc(Br)c1)C1CCS(=O)(=O)C1 (stereo not drawn),-35.4%
19,CCOC(=O)C1CCN(Cc2nc3ccc([N+](=O)[O-])cc3c(=O)n2-c2ccc(OC)cc2OC)CC1,-53.8%
20,COc1ccccc1C1SCCN1C(=O)c1ccc([N+](=O)[O-])cc1 (stereo not drawn),-38.7%
21,COc1ccc(C(=O)NCC(=O)N2CC=C(c3ccccc3)CC2)cc1OC,-37.9%
22,Cc1ccc(S(=O)(=O)N2CCOCC2)cc1C(=O)OCCOc1cccc(Cl)c1,-9.45%

row,Compound,"hERG current change (%, negative = inhibition) at 10uM"
1,O=C(Nc1cccc(Cl)c1)c1cnn2cccnc12,7.19%
2,CCOC(=O)C1=C(C)NC(=O)/C1=C\N(C)C,19%
3,CCOC(=O)C1CCCCN1S(=O)(=O)c1cc2c(cc1C)NC(=O)CO2 (stereo not drawn),-19.8%
4,CCOc1ccc(NC(=O)CN(C)C(=O)c2ccc(N3CCCC3)c([N+](=O)[O-])c2)cc1OCC,-49.1%
5,COc1ccc(CCNC(=O)CSc2ccc(Br)cc2)cc1OC,23%
6,COc1cccc(CC2(CO)CCN(S(=O)(=O)N(C)C)CC2)c1,11.9%
7,COc1cccc(-c2nnn(CC(=O)O)n2)c1,9.1%
8,COc1ccc2nc(NC(=O)CSc3nnc(C)n3N)sc2c1,0.177%
9,COc1ccc(OC)c(S(=O)(=O)N2CCCC(C(=O)N3CCOCC3)C2)c1 (stereo not drawn),20.5%
10,COc1ccc(NC(C)=O)cc1C#N,19.3%
11,O=C(OC(C(=O)NCc1cccs1)c1ccccc1F)c1ccco1 (stereo not drawn),20.5%
12,Cc1cc(C(=O)CN2CCC(C)CC2)c(C)n1-c1ccccc1F,-5.74%
13,COc1ccc(OC)c(S(=O)(=O)ON2C(=O)c3ccccc3C2=O)c1,6.82%
14,CSc1ccc(/C=C(/NC(=O)c2ccccc2)C(=O)N2CCN(C)CC2)cc1,-75.9%
15,COc1cccc(C(=O)OCn2nnc3ccccc3c2=O)c1,0.671%
16,Cc1cc(C)c2nc(SC3CCOC3=O)cc(C)c2c1 (stereo not drawn),4.23%
17,CN1C(=O)/C(=C/c2cccc(Cl)c2)Sc2ccc(C(=O)N3CCCC3)cc21,-49.7%
18,O=S(=O)(c1ccc(NC(=S)Nc2ccc3c(c2)OCO3)cc1)N1CCOCC1,13.1%
19,CCN(CC(=O)NCc1ccc(Cl)cc1)C(=O)CSc1ccc(F)cc1,-71.1%
20,Cc1cc(C)n2nc(CC(=O)NC3CCCCCCC3)nc2n1,-70.9%
21,Cc1ccccc1N1CC(O)(c2ccccc2)[N+]2=C1SCC2.[Br-] (stereo not drawn),-19.5%
22,Cc1[nH]c2ccccc2c1/C=N/n1cnnc1,10.2%

row,Compound,"hERG current change (%, negative = inhibition) at 10uM"
1,Cc1ccc(/C=N/NC(=O)CN2CCN(Cc3ccccc3)CC2)o1,-11.7%
2,CN1CCN(C(=O)CSc2nc(-c3ccco3)cc(C(F)(F)F)n2)CC1,15.3%
3,CCOc1ccc(NC(=O)c2ccccc2NC(=O)c2cccnc2)cc1,7.52%
4,COc1ccc(OC)c(S(=O)(=O)n2cnc3ccccc32)c1,-5.26%
5,CCOc1ccc(NS(=O)(=O)c2ccc(C(=O)NC3CCN(Cc4ccccc4)CC3)cc2)cc1,3.07%
6,COc1ccc(NC(=O)c2ccco2)cc1NC(=O)c1ccccc1F,25.6%
7,Cc1nc(C)c(-c2ccc(SCC(=O)Nc3cccc(F)c3)nn2)s1,8.66%
8,C/C(=N\O)C1(C)N(O)C(C)(C)C(c2ccco2)=[N+]1[O-] (stereo not drawn),22.2%
9,N[C@@]12CCc3nonc3[C@]1(O)CC(c1ccccc1)=[N+]2[O-],-0.645%
10,O=C(CCS(=O)(=O)c1ccc(Br)cc1)NCc1cccs1,-11.5%
11,Cc1cc(=O)oc2cc(OCC(=O)OCc3nnc(-c4ccccc4)o3)ccc12,14.3%
12,CCOC(=O)c1cc2c(=O)n3ccccc3nc2n(C)c1=NC(=O)c1c(-c2c(F)cccc2Cl)noc1C,14%
13,COc1cc(C2N(c3ccccc3)CCN2c2ccccc2)ccc1OC(C)=O,-1.36%
14,COc1ccc(/C=C/C(=O)NC(=S)N2C[C@H]3C[C@H](C2)c2cccc(=O)n2C3)cc1OC,6.67%
15,CCCc1nn(C)c2c(=O)[nH]c(-c3cc(S(=O)(=O)N(CCO)CCO)ccc3OCC)nc12,0.59%
16,O=C(O)COc1ccccc1/C=N/NC(=O)CN1CCN(Cc2ccccc2Cl)CC1,-0.129%
17,CC(=O)Nc1ccc(N2CCN(c3ccc(C(F)(F)F)cn3)CC2)nc1,-3.49%
18,COc1cc(OC)c(OC)cc1CN(C)CCc1ccccn1.O=C(O)C(=O)O,-11.2%
19,COc1ccc(C2CC(c3cccs3)=NN2C(=O)CCC(=O)O)cc1 (stereo not drawn),10.5%
20,CCc1ccc(S(=O)(=O)NCCc2cn3ccccc3n2)s1,-29.5%
21,Cc1ccc2nc(N3CCN(CCO)CC3)nc(-c3ccccc3)c2c1,-54.4%
22,O=C(O)c1ccc2c(c1)S(=O)(=O)c1ccccc1C2=O,17%

row,Compound,"hERG current change (%, negative = inhibition) at 10uM"
1,CCc1ccc2nc(N(CCCN(C)C)C(=O)c3ccc(C(=O)c4ccccc4)cc3)sc2c1.Cl,-12.5%
2,N=c1c2c(ncn1CCN1CCOCC1)Oc1cc(O)ccc1C2c1ccccc1 (stereo not drawn),-42.9%
3,O=C(CCSc1ccccc1)Nc1ncccn1,14.9%
4,CCCCC(CCC(=O)Nc1ccccc1C(=O)OCC)C(=O)O (stereo not drawn),-3.09%
5,COc1ccc(/C=N/NC(=O)c2cccc([N+](=O)[O-])c2)cc1OS(=O)(=O)c1ccc(C)cc1,-16.1%
6,CCCc1cc(N2CCN(C(=O)c3ccco3)CC2)n2c(nc3ccccc32)c1C#N,-56.1%
7,Cc1nn(-c2ccc(Cl)cc2Cl)c(=O)c2ccccc12,-11.3%
8,O=C(c1ccc(-c2cccc(C(F)(F)F)c2)o1)N1CCN(c2ccccc2O)CC1,17.1%
9,Cc1ccc(-n2c(SCC(N)=O)nnc2-c2ccccn2)cc1C,8.79%
10,Cc1ccc(Cl)cc1NC(=O)CN1CCOCC1,-0.857%
11,CC(=O)N1CCN(C23CC4CC(CC(C4)C2)C3)CC1,12.3%
12,Cl.Fc1ccc(C(OCCN2CCCC2)c2ccc(Br)cc2)cc1 (stereo not drawn),-75.8%
13,Cl.N=c1n(CCO)c2ccccc2n1Cc1ccccc1Cl,-20%
14,CCOc1ccc(OCCC(=O)N2CCN(S(=O)(=O)c3ccc(F)cc3)CC2)cc1,-6.61%
15,Cc1ccc(NC(=O)c2ccco2)c(NC(=O)Cc2cccs2)c1,-2.72%
16,CC(C)CCN1CCN(Cc2cccc3cccnc23)CC1CCO (stereo not drawn),-26.2%
17,CC(C)C[C@H]1C(=O)N2CCC[C@H]2[C@]2(O)O[C@](NC(=O)C3C=C4c5cccc6[nH]c(Br)c(c56)C[C@H]4N(C)C3)(C(C)C)C(=O)N12.CS(=O)(=O)O (stereo partly drawn),20.4%
18,COc1cc(C(=O)Nc2nc3ccc4nc(C)sc4c3s2)cc(OC)c1OC,-5.34%
19,COc1ccc(NC(=O)CN2CCCN(S(=O)(=O)c3ccc(F)cc3)CC2)c(OC)c1,-54.6%
20,Cl.OC(COc1ccc(Cl)cc1)CN1CCCCC1 (stereo not drawn),-61.9%
21,COc1ccc(OC)c(CN2CCN(C(=O)c3cccc(S(=O)(=O)Nc4ccccc4OC)c3)CC2)c1,-38.2%
